The full ranking holds about 59,000 sequences; the median of the read-out is about -0.00055, and the lowest 2% start at about -2. Only a selection was taken, and the lowest values are over-represented in it overall.

This assay is described as follows: Identification of proteins required for the processing of the EWS-FLI1 nascent transcript.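 Further: robust z of luciferase light less the median z of siRNAs with the same seed.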 As to conditions: TC32 Ewing sarcoma NR0B1-luc vs CMV-luc (EWS-FLI1 target promoter against control promoter), 48 h; screened at 20 nM (by protocol). A digest of the protocol: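 Genome-wide siRNA screen (Ambion v4.1, three siRNAs per gene, 20 nM final, RNAiMax) in Ewing sarcoma TC32 cells carrying NR0B1-promoter or CMV-promoter luciferase; OneGlo luciferase read 48 h post-transfection. Data normalized, z-score-MAD transformed and seed-adjusted.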
For UUACUGACAGUAUUUCACU against C10orf67, the seed-corrected z-score is -0.0381.
The sequence UUUCCAUAGACUUUCCCAC against KLF9 had a seed-corrected z-score of -0.352.
As for UUUUGGUCGUCGUUCUUCU against COMP, the seed-corrected z-score is -2.12.
For UUAGUUGAGGGUGAUCCCG against MXRA5, the seed-corrected z-score is 0.422.
With UACAUGUCAAAUGAGCUCC against KIR2DL5B the figure was -2.25; with UUCUUUGAUAGACUUCACC against FTMT, 0.658.
In the case of UCUCUGAAGAGUACAGGAG against PTOV1 it was 0.398; in that of UACACUUGAGUUGACGACC against LOC642335, 0.105; in that of UGACCGUUUCGGAUGAUGG against ATP2B4, 0.168.
In turn, UUUGCAGCCUCGGUUAUAG against PWWP2B gave a seed-corrected z-score of 0.352.
AAAGACACCGUAGCUGAGG against MFNG yielded a seed-corrected z-score of -0.181.
In the case of UUCUGCAAAGCGCCACAGG against SLC22A31 it was -2.24.
In the case of AAUAAAUCCAUCCUUGUUC against GUCA1C it was -0.429.
Regarding UUGUCGUGAAAUGAAACUC against TTLL11, the seed-corrected z-score turned out to be -0.262.
In the case of UUCCUUAAUGGUGUAUUCG against RIN3 it was 0.651; in that of AUACUGCCGAUAUAUCAGC against AP4S1, -0.442.
In the case of AUAAAUGGUGGUUUAAGGU against METTL2B it was -0.343.
In the case of ACAGCACCUAGCAUGAUUG against HIGD1B it was 1.03.
Regarding AUCUUGGUAACAAACUUGG against TRPV4, the seed-corrected z-score is -3.43.
In the case of UUCCGAGAUAUGGAGGUAC against KIAA0368, the seed-corrected z-score was 0.95.
With UGAUAUAUAAGGCCCGGAC against RPL10A the figure was -3.19; with UUGGGAUAAUGAUUGUUAC against OR10AG1, -0.676.
In the case of UUCUGCGUCACUUUCUACC against CRNKL1 it was -0.902; in that of UUUCCCAUCAGGGUUAAGC against OR2A12, -0.365; in that of AAGGUGGUAGGCACUUUGG against MAVS, -2.67.
The sequence UUCUUCUAAAACAUCCUCG against GLE1 registered a seed-corrected z-score of -0.174.
Take UAUGGAGAGAGAAUAACUG against SDHC: the seed-corrected z-score worked out at 0.151.
For the sequence UUCGAGACGAUUUCCAGUG against CMIP, the seed-corrected z-score was -2.27.
With UCACAAACCACGUUACACG against PABPC3 the figure was -0.495; with UCCGUAUCCAGCUCGUCCU against NXNL1, -1.17.
With UUCGCAUUUGUAUUCGACC against GNB4 the figure was 0.0257; with UUCUGGAUAAACAUAUUCC against MCU, -0.133.
For UAUGAUCGAACUUUUUGAG against RSG1, the seed-corrected z-score was -2.03.
UACUGAACACUGGAAAUUC against FGFBP2: the seed-corrected z-score was 1.53.
With UUUUCUCCCUUUAUAAGGC against OXCT1 the figure was 1.02; with UGCUUUUAGAAAGUCCAUG against HAUS1, -0.637.
As to UGUCGAAACAGGAGGCGCU against ZNF579, the seed-corrected z-score was -1.11.
Regarding UUCACCAUAAACACGAUCC against DPM1, the seed-corrected z-score is 0.428.
As to AUAGGAAGAACUCUGUUUG against SCHIP1, the seed-corrected z-score is -2.03.
In the case of UACUUGAGCACGUCGAUGA against C19orf68, the seed-corrected z-score worked out at -0.256.
UUCAGUUGUGAUAAGUUGC against TLR6: the seed-corrected z-score is -0.0452.
The sequence AUAACGAUGCUUUAUGUGG against ABHD1 had a seed-corrected z-score of -0.139.
For UUGGUCUGUAGUACUGUUC against SNX27, the seed-corrected z-score is -2.17.
In the case of UUCUUAGCCGCGAUGGUCU against DES it was 0.351; in that of UGGUUUUGUACACCUGCUG against TNP2, -0.158.
With AUAGUUCCUUUGACUAUGG against IKZF5 the figure was -0.306; with UGUUUUAACUGCUGUAUCC against RP9, 0.734.
With AUGGUGAAGACGUAGUUGC against CACNA1H the figure was -1.21; with AAAGGUUCACCACAUAGCC against SORL1, -3.01.
Turning to UUUAGAUCUAGAAUUACAC against SPESP1, the seed-corrected z-score is -0.539.
In the case of AACCGUGUAACCAUAGCUC against GABRQ it was 0.126; in that of UUAUGAACCCUGGAGCUCC against ADRB3, 0.000803.
As to UACCUGAAAACCUAGUUUC against TBPL1, the seed-corrected z-score was -0.106.
With UACCCAUAUAUUUAAAGCC against PQLC3 the figure was 0.395; with UGAAAUGCUAAUGCGUGGG against RBM33, 0.224; with UACGAUCAAAGGUUGAUUC against ATF7IP, -4.54.
With UCGAUUUUGAGAAUCAAUG against VPS45 the figure was 0.271.
Regarding AAUAUGUCCAGCCCAGCUG against CLIC1, the seed-corrected z-score was -0.000686.
On to AGGGUUGACAUGGAACUGC against FITM1, for which the seed-corrected z-score is 0.313.
For UAGGGCGCAAGGGUAUGUG against SPDYE3, the seed-corrected z-score turned out to be -0.136.
For the sequence AAACCUUUUGCAUCUAUGG against GSTA12P, the seed-corrected z-score is 0.753.
Take UCAUGGUCCGAAGCUGGUG against LHX2: the seed-corrected z-score was -2.03.
In the case of UUCUUUCAAAUUUCGGUUG against SOX13 it was 0.262; in that of UGCCCAAAUAGAAUUCUGU against RPL35A, -0.216; in that of UUUUGUAUGUAGACAUUGG against DEFB135, -0.8.
In the case of AAUCCCAAAACCUUCUCGC against TPRG1L it was -2.07; in that of ACACUCAAAAUUACCAGCU against LEMD2, -1.09; in that of UCAGUUUUAGGAUAUAUAC against USP46-AS1, 0.575.
With UGUUCAGUUGCUAAAAUGG against KLRC1 the figure was 0.773.
For AGGAAUACAAGUCAUAUGC against TFB2M, the seed-corrected z-score is 0.916.
In the case of UCGAUAUCAACUUUUGCCG against CEP192 it was -0.779; in that of UUCAUGUUCAGAGUCAACG against SSRP1, 1.02; in that of UACCGAUUGUGAAUGAACC against NHS, -17.
With AGACGAUCAAGCUCUGGUG against CYB5R4 the figure was -0.548.
In the case of UUGAGGUCAAUUUCGGCUG against H2AFY2 it was -0.937; in that of UUGCGAUGGAAAGACAUGU against CD5, 0.451; in that of UCCGGAUACACUUCACUAC against ANXA6, -0.467.
As to UUUGCUAGAAGCCUUCUUG against DOK6, the seed-corrected z-score was determined as -0.847.
As for UACAUGAGCCUUGAUCUGG against FAU, the seed-corrected z-score was 1.08.
With UGGGUAGUUAGACUUGAUC against ZNF160 the figure was -2.52; with AUCCCGACAAUCACCUUCC against DPAGT1, -0.101.
In the case of UCUCCAUAAACAUACAGGC against LACE1 it was 1.68; in that of UGUCUUUGUAGGCAGCUGG against CLDN14, -2.18; in that of UAAGCAGCUUGUAUUGCUC against KIAA0513, 0.461.
With UUUUCGAGGACAUUGACUG against FMN1 the figure was 0.159; with UGGAGGUUAUGAUCAUUCC against OR51B6, -2.91; with UCCGGUAAGACAUUCUCUG against EAPP, 0.402.
As for UGAUGAACUGGUUAUGAGG against LAPTM5, the seed-corrected z-score was 1.26.
With UGAUCGUACAGGUGCAUCG against IL1B the figure was -0.147; with UCAGAAAUGACCUUGUUGC against LOC729187, 1.39; with UCCGUUCACAUUCAGGAUC against SLC6A16, -0.88.
For UGGGUUCCCAGUAACACUC against RPRD2, the seed-corrected z-score worked out at -0.107.
With AAACUGUGAAGCGUAAGUG against FAM188B the figure was -4.34; with UCCGCAGUUCCUUAAGUGG against LOC401589, 0.0579.
With AAAGCGUAGAAAAUAUCCC against DNAH5 the figure was -0.0906.
As for UUUCUGCUUGUAUCUGCCC against C1QC, the seed-corrected z-score is -2.
Sequence ACAGGCUUUAUCAUACUGC against ZXDC registered a seed-corrected z-score of -0.245.
In the case of UCCUUUAGAACUCUCGAUC against WIPF3 it was 0.233; in that of AUCUUGGACAGAUAUAAUC against RNF126, -2.4; in that of AAUCUUAAAUUUUCCGAGC against RGS7, -0.282.
In the case of UCUGCAACAAGAUCAACAG against POP5 it was 0.345; in that of UAUCUUUAUCAAAACCUCG against EFCAB1, -0.824; in that of UAUCUAGUGCAGUAUAUCG against COPS2, 0.174.
With UUCUCGUGCACUGUCAAAG against SMU1, the seed-corrected z-score is -3.77.
In the case of AAUGAUUGCACUAAUCUUC against IK it was -3.4; in that of UUCGUGAACAGACAGAACU against OAS2, -0.385; in that of UAUCAACUCAGUCCUCAGC against HPS6, 0.543.
With UUCUCAUCAAACUCUACAC against OLFML3 the figure was 0.213.
The sequence UUCGAUUCAUGAAAUCUCC against GTF3C1 had a seed-corrected z-score of 0.399.

Source of the values: PubChem BioAssay AID1159506 (National Center for Advancing Translational Sciences (NCATS), 2015).
